Only some compounds are listed: those with a hit (about 3.1% of all), similar ones and a draw of the others.
PI4K2A inh = qHTS for small molecular inhibitors of PI4K2A; Phosphatidylinositol 4-kinase type 2-alpha (Homo sapiens), Q9BTU6; 420,000 tested, 0.13% active; activity change, negative = inhibition, % at 76.9 µM; purified PI4K2A, ADP-Glo luminescence, 1 h; hits give low values; in the data active = activity change below about -50%; inconclusive = mostly about -30% to -49%
Target sequence (Q9BTU6 whole entry, looked up): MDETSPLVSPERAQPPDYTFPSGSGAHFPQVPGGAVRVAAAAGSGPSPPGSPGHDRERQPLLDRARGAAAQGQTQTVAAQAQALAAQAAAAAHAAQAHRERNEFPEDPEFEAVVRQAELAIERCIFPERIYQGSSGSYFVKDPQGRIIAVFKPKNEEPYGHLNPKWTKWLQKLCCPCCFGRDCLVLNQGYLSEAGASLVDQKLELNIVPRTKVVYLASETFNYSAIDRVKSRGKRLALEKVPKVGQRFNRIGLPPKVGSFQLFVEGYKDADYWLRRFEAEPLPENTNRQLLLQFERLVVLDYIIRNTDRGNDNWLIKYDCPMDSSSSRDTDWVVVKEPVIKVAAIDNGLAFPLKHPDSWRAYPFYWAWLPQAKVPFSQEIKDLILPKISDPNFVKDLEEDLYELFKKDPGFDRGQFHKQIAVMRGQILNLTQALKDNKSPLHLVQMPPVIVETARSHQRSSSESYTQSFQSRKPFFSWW
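ADP-Glo luminescence measured ADP generated by PI4K2A enzyme (4 ug/mL before mixing) with 1.2 mM PI substrate (pre-mix) and 300 microM ATP (pre-mix). Tris pH7.5 buffer with MgCl2, Triton X-100; 1 h reaction at ambient temperature.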
GLS inh = qHTS for Inhibitors of Glutaminase (GLS); 410,000 tested, 0.21% active; AID 624170, 2012; Potency, µM (doses to about 45.5 µM), usual class: inhibitors; GLS enzymatic activity, qHTS titration; Glutaminase kidney isoform, mitochondrial (Homo sapiens), O94925
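Assay buffer: 45 mM KH2PO4 pH 8.2, 0.02% Tween-20. hKGA acts on L-glutamine (1 mM solution added); product glutamate is reported by an oxidase/peroxidase Amplex Red coupling, with fluorescence taken at baseline and 30 min.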
KAT2A inh = qHTS Assay for Inhibitors of GCN5L2; GCN5L2 HAT assay, ThioGlo1 CoA-SH fluorescence; Potency, µM (titrated, usually from 58.9 µM), most hits filed as inhibitors; Histone acetyltransferase KAT2A (Homo sapiens), Q92830; 390,000 tested, 0.21% active
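Free CoA generated was detected with ThioGlo1 (50uM) fluorescence at Ex340nm/Em540nm, read immediately and after 20 min at room temperature. Enzyme, 20 nM in HEPES pH 7.5 buffer, saw compounds 15 min before adding 75uM H3(1-25) peptide and 70uM acetyl-CoA.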
PLK1 PBD inh = qHTS for Inhibitors of PLK1-PDB (polo-like kinase 1 - polo-box domain): Primary Screen; 360,000 tested, 2.8% active; Plk1 PBD binding of FITC phosphopeptide, fluorescence polarization; Potency, µM, most hits filed as inhibitors; also: series mostly up to about 57 µM; nearly all actives have a fitted effect of over 65% in size
VDR inh = Inhibitors of the vitamin D receptor (VDR): qHTS | Vitamin D3 receptor (Homo sapiens), P11473 | VDR-SRC2-3 peptide fluorescence polarization, 2 h | Potency, µM, actives largely listed as inhibitors | 400,000 tested, 0.93% active | AID 504847, 2011
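Compounds are added to VDR with labelled SRC2-3 coactivator peptide and held 2 h at room temperature. Inhibition of the VDR–peptide interaction is then read as a change in fluorescence polarization.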
Large screens that a line does not name were inactive. Unless noted, calls follow the shape of the dose curve; as a rule, active = well fitted curve in the direction sought with a large enough effect; inconclusive = small, poorly fitted or top-dose-only effect, or another doubt; inactive = no such curve, though single readings can be large; an effect the other way counts as inactive or inconclusive.

CC(C)[C@H]1COCCS(=O)(=O)N1Cc1ccccc1-c1ccccc1	PLK1 PBD inh 24µM, VDR inh inconclusive
Cc1ccc(NS(=O)(=O)c2ccc(NC(=O)c3ccc(-c4ccccc4)cc3)cc2)c(C)c1	PLK1 PBD inh 23.8µM (no result: KAT2A inh)
CCCC(=O)NC(=S)Nc1cccc(NC(=O)c2ccccc2Cl)c1	none
CCCCCC1CC(CC/C(C)=N/NC(N)=O)C(=O)O1 (stereo unspecified)	none
CCc1nnc(NC(=O)CSc2nccn2-c2cccc(C)c2C)s1	none
CCn1c2ccccc2c2cc(NC(=O)COC(=O)c3cccc(F)c3)ccc21	none (no result: GLS inh, KAT2A inh, PLK1 PBD inh, VDR inh)
COc1ccc(CCNC(=S)Nc2ccc(OC)cc2)cc1	PLK1 PBD inh 21.2µM
CSc1nnc(-c2ccccc2SC)o1	PLK1 PBD inh 30µM
O=C(Nc1ccc(S(=O)(=O)Nc2cnc3ccccc3n2)cc1)c1cc(F)c(F)cc1Cl	PLK1 PBD inh 29.9µM, VDR inh inconclusive
N#C/C(=C/c1ccc(Oc2ccc([N+](=O)[O-])cn2)cc1)C(=O)N1CCOCC1	VDR inh inconclusive
Cc1cccc(-c2cccc3c4c([nH]c23)[C@@H]2C[C@H](N(C)C(=O)c3ccco3)[C@H]([C@H](C)O)CN2CC4)c1	none (no result: GLS inh, KAT2A inh, PLK1 PBD inh, VDR inh)
Cc1ccc(NS(=O)(=O)c2cc(NC(=O)c3ccc4c(c3)NC(=O)CS4)ccc2C)c(C)c1	PLK1 PBD inh 9.47µM, VDR inh inconclusive
O=C(c1ccc(OC2CCN(Cc3ccc(F)cc3)CC2)cc1)N1CCCC1	none
S=c1[nH]c2ccccc2n1Cc1ccccc1	PLK1 PBD inh 8.44µM, VDR inh inconclusive
O=C(NC(=S)Nc1ccc(O)cc1)c1ccccc1Cl	none
COc1ccc(NC(=S)NNC(=O)CNc2ccc(Cl)cc2)cc1	PLK1 PBD inh 26.7µM
Cc1nc(N2CCCCC2C)c2nnn(Cc3ccccc3)c2n1 (stereo unspecified)	none (no result: GLS inh, KAT2A inh, PLK1 PBD inh, VDR inh)
CCOc1cc(/C=C2/C(=N)N3C(=NC2=O)SN=C3S(C)(=O)=O)ccc1OS(=O)(=O)c1ccccc1	KAT2A inh inconclusive, PLK1 PBD inh 15µM, VDR inh 25µM
C/C(=N\NC(=O)c1cccc(S(=O)(=O)N2CCCC2)c1)c1cccs1	KAT2A inh inconclusive, PLK1 PBD inh 27µM
Cc1ccc(C2C(C=Nc3c(C)n(C)n(-c4ccccc4)c3=O)=C(c3ccccc3)Oc3ccccc32)cc1 (stereo unspecified)	PLK1 PBD inh 21µM
COC(=O)[C@@]1(OC(C)=O)CC(OC(C)=O)[C@H](OC(C)=O)[C@H](OC(C)=O)C1Br (stereo partly specified)	none (no result: GLS inh, KAT2A inh, PLK1 PBD inh, VDR inh)
CC1Cc2ccccc2N1C(=O)CSC1=NCCS1 (stereo unspecified)	PLK1 PBD inh inconclusive, VDR inh 70.8µM
COC(=O)C/C=C/[C@@H](C)[C@H](NC(=O)OCC(Cl)(Cl)Cl)c1ccc(-c2ccccc2)cc1	none (no result: GLS inh, KAT2A inh, PLK1 PBD inh, VDR inh)
O=C(CCCCCN1C(=O)CCC1=O)Nc1ccc2c(c1)OCO2	PLK1 PBD inh 24µM
Cc1nc(NC2CCCC2)c2nnn(Cc3ccccc3)c2n1	none (no result: GLS inh, KAT2A inh, PLK1 PBD inh, VDR inh)
CCC1=NN2C(=N)/C(=C\c3cccn3-c3c(C)cccc3C)C(=O)N=C2S1	PLK1 PBD inh inconclusive
COc1ccc2c(c1)N[C@@](CCN1C(=O)c3ccccc3C1=O)(c1[nH]c3ccccc3c1CCN1C(=O)c3ccccc3C1=O)C2=O	none (no result: GLS inh, KAT2A inh, PLK1 PBD inh, VDR inh)
N#Cc1ccc(/C=C2\CC3(OC(=O)c4ccc(Cl)cc4)CCCN2C3)cc1 (stereo unspecified)	none (no result: GLS inh, KAT2A inh, PLK1 PBD inh, VDR inh)
C/C(=N/NC(=O)c1cccs1)c1c(C)[nH]n(-c2nc3ccccc3s2)c1=O	PI4K2A inh -66, PLK1 PBD inh inconclusive
Cc1ccc(OCCSc2nc3ncnc(N)c3[nH]2)cc1	PLK1 PBD inh 9.5µM, VDR inh inconclusive
O=Nc1ccc2oc(=O)ccc2c1	KAT2A inh inconclusive, VDR inh 13µM (no result: GLS inh, PLK1 PBD inh)
O=C(CSc1nnc(-c2ccccn2)n1-c1ccc(Cl)cc1)Nc1cccc2ccccc12	none (no result: GLS inh, KAT2A inh, PLK1 PBD inh, VDR inh)
